Data as given in PubChem BioAssay AID590 (National Center for Advancing Translational Sciences (NCATS), 2007).
About 6,500 (11%) of roughly 59,000 compounds were called active. Not shown: some 15% with an inconclusive outcome. Rule as the data show it: active = max dye-equivalent concentration above about 10 nM; inconclusive = mostly about 1.1 nM to 9.6 nM; inactive = weaker than that. The sample as a whole holds a higher share of actives than the screen did.

Experiment: qHTS Assay for Spectroscopic Profiling in A350 Spectral Region
Conditions: Compound autofluorescence, 340/450 nm, Alexa 350 dye-equivalents; hits give high values
From the text: NIH Molecular Libraries Screening Centers Network [MLSCN]
NIH Chemical Genomics Center [NCGC]
Occasionally, the artifactual effect may originate from the compounds own spectral or other biophysical properties which generally tend to track its assay concentration. Pre-screening/profiling the library with respect to the compounds spectral properties should help one exclude false positives early on. While the most informative fluorescent profiling data set is obtained by performing a full excitation and emission scan of each well by using a monochromator-based plate reader, such an approach is practical only on a very limited scale as scanning each well requires long time. An alternative approach, applied here, is to perform plate reader scans using selected excitation and emission wavelength pairs to generate a multidimensional relational database that correlates compound concentration and the respective relative fluorescence intensity at a given wavelength set. A standard curve of Alexa 350 (A 350) present on each plate as six-point concentration series, was used to compute a normalized fluorescence response, termed dye-equivalent concentration, for each compound at each concentration.
NCGC Assay Protocol Summary:
100 mM Tris buffer, pH 8.0
The wells in columns 1 through 4 of a Kalypsys polypropylene 1536-well compound plate were filled with standard solutions of fluorophore corresponding to the spectral region of interest. Solutions of A 350 were placed in the following wells: I1, J1: 3 mM, I2, J2: 300 uM, I3, J3: 30 uM, I4, J4: zero (DMSO), K1, L1: 3 uM, K2, L2: […], K3, L3: 300 nM, K4, L4: zero (DMSO).
Six uL of buffer were dispensed to 1536-well Greiner black plates. Compounds and dye standards (23 nL) were transferred via Kalypsys PinTool. The plates were incubated for 15 min at room temperature, and then read on ViewLux (Perkin-Elmer) High-throughput CCD imager using 340 nm and 450 nm excitation and emission filter set.
Keywords: NIH Roadmap, MLSCN, MLI, MLSMR, qHTS, NCGC, A350, A-350, Fluorescent Profiling.

Row | Structure (SMILES) | max dye-equivalent concentration
1 | CC(=O)N1CCC2(CCCN(c3ncccn3)C2)CC1 | inactive
2 | O=c1[nH]c(=O)c2nc3ccccc3nc2[nH]1 | 200 nM (active)
3 | C[C@@H](N)[C@@H](C)Cc1ccccc1 | inactive
4 | CCOc1ccccc1Nc1nnc(SCC(=O)Nc2cc(C)on2)s1 | inactive
5 | COc1cccc(C2/C(=C(/O)c3ccncc3)C(=O)C(=O)N2CCCN(C)C)c1 (stereo not given) | inactive
6 | Cc1ccc(C(=O)Nc2ccccc2C(=O)NC2CCCCC2)cc1S(=O)(=O)N1CCOCC1 | inactive
7 | N#Cc1cccc(-c2nc3cnc(N4CCNCC4)nc3n(C3CC3)c2=O)c1 | 350 nM (active)
8 | COCCn1c(=O)c(-c2cccs2)nc2cncnc21 | 89 nM (active)
9 | Cc1ccc(C(=O)Nc2nnc(-c3cccs3)s2)cc1C | 72 nM (active)
10 | CCCN1Cc2cccc(C(=O)NCc3ccccc3)c2C1=O | inactive
11 | CCCc1cc(=O)oc2c(C)c(O)c(CN3CCCCC3)cc12 | 8800 nM (active)
12 | COc1ccc2nc(N3CCCC(O)C3)c(C#N)cc2c1 (stereo not given) | 130 nM (active)
13 | C[C@H](NC(=O)OC(C)(C)C)c1nnc(SCC(N)=O)o1 | inactive
14 | Cc1ccsc1C(C(=O)NC1CCCCC1)N(C(=O)Cc1cccs1)C1CC1 (stereo not given) | inactive
15 | CCC(c1nnnn1C1CCCC1)N1CCN(C(=O)c2ccco2)CC1 (stereo not given) | inactive
16 | c1ccc(-c2cn3cccnc3n2)cc1 | 4800 nM (active)
17 | CCc1ccccc1NC(=O)CSc1nnc([C@@H](NC(=O)OC(C)(C)C)C(C)C)o1 | inactive
18 | COC(=O)[C@H](Cc1ccccc1)NC(=O)N1CC(C)OC(C)C1 (stereo not given in full) | inactive
19 | c1csc(CN2CCN(Cc3cccs3)C2c2cccs2)c1 | inactive
20 | CCOc1nc(-c2ccc(OC)cc2)ccc1-c1noc(-c2cc(OC)c(OC)c(OC)c2)n1 | 81 nM (active)
21 | CCOc1ccc(Nc2oc(Cc3ccccc3)nc2C#N)cc1 | inactive
22 | c1ccc(-n2ncc3c(N4CCCC4)ncnc32)cc1 | inactive

Row | Structure (SMILES) | max dye-equivalent concentration
23 | CCCCn1c(SCC(=O)NCC2CCCO2)nc2ccc(N3CCOCC3)cc2c1=O (stereo not given) | 71 nM (active)
24 | COc1ccc(-c2nc(-c3ccccc3)no2)c(OC)c1 | inactive
25 | O=C(Nc1ccc(F)cc1)c1cccnc1N1CCOCC1 | inactive
26 | CCN(CC)S(=O)(=O)c1cccc(C(=O)NCC(=O)OCC(=O)NCc2ccccc2)c1 | inactive
27 | O=C(c1cccs1)N1CCCC(c2nc(-c3ccc(F)cc3)no2)C1 (stereo not given) | inactive
28 | CCCCn1nnnc1NCc1cc(OC)c(OC)c(OC)c1 | inactive
29 | CNC(=O)c1cc2c(ccc3ccccc32)oc1=N | 11000 nM (active)
30 | Cc1ccc2cc3cc(C(=O)N4CCCCCC4)oc3nc2c1 | 11 nM (active)
31 | Cc1cccc2cc(CN(Cc3cccs3)C(c3nnnn3C3CCCC3)C(C)C)c(=O)[nH]c12 (stereo not given) | inactive
32 | Cc1onc(-c2ccccc2Cl)c1C(=O)NCCn1ccc2ccccc21 | inactive
33 | Cc1ccc(S(=O)(=O)NCc2nc3ccccc3c(=O)n2N)cc1 | inactive
34 | COc1cc(OC)cc(C(=O)Nc2ccc(-c3nc4ccccc4o3)c(O)c2)c1 | 310 nM (active)
35 | CCOc1ccccc1NC(=O)CCN1CCN(S(=O)(=O)c2ccc(OC)cc2)CC1 | inactive
36 | CC1(C)SC2c3ccccc3C(=O)N2[C@@H]1C(=O)NCc1ccco1 (stereo not given in full) | inactive
37 | CCOC(=O)CCc1c(C)c2ccc(OCc3nn[nH]n3)c(C)c2oc1=O | 30 nM (active)
38 | COc1ccc(-c2csc(N3CCN(Cc4ccc5c(c4)OCO5)CC3)n2)cc1 | inactive
39 | O=c1[nH]c(-c2cccs2)nc2ccccc12 | inactive
40 | CC(=O)N1CCC2(CC1)CCN(c1ccncc1)CC2 | inactive
41 | COc1ccc(C(=O)Nc2ccc(S(=O)(=O)Nc3onc(C)c3C)cc2)cc1OC | inactive
42 | COc1cc2[nH]c(=S)n(CCN3CCCCC3C)c(=O)c2cc1OC (stereo not given) | inactive
43 | CCc1cc2c(=O)c(-c3ccon3)c(N)oc2cc1OC | inactive
44 | C=CCn1c(COc2ccccc2C)nnc1SCC(=O)O | inactive

Row | Structure (SMILES) | max dye-equivalent concentration
45 | COCCOC(=O)C1=C(C)Nc2nc(C)nn2C1c1ccccc1 (stereo not given) | inactive
46 | CCOC(=O)c1[nH]cnc1C(=O)NC1CCCCC1 | inactive
47 | Cc1ccc(-n2ncc3c(N4CCN(c5ccc(F)cc5)CC4)ncnc32)c(C)c1 | inactive
48 | Cc1ccsc1C(=O)OCC(=O)c1cc(C)n(CC2CCCO2)c1C (stereo not given) | inactive
49 | O=C(c1cc(C(F)(F)F)cc(C(F)(F)F)c1)N1CCC2(CC1)CN(c1ccncc1)C2 | inactive
50 | Cc1ccnc(SCCn2c(Br)nc3c2c(=O)[nH]c(=O)n3C)n1 | inactive
51 | CC(C)Oc1ccc(C2NC(=O)NC2=O)cc1 (stereo not given) | inactive
52 | CC(=O)c1cc(-c2ccccc2)[nH]c1N1CCCC1 | inactive
53 | Oc1c(Br)cc(CN(Cc2cc(Br)c(O)c(Br)c2)C2CCCCC2)cc1Br | inactive
54 | Cc1ccccc1N1CCN(S(=O)(=O)C[C@@]23CC[C@H](C[C@H]2NC(=O)[C@@H](N)CCS(C)(=O)=O)C3(C)C)CC1 | inactive
55 | COc1ccc2c(=O)cc(-c3ccccc3)oc2c1O | inactive
56 | CCCOc1ccc(/C(O)=C2/C(=O)C(=O)N(CCN(C)C)C2c2ccc(OC)c(OC)c2)cc1 (stereo not given) | inactive
57 | O=C(O)c1nn(-c2ccc(Cl)cc2)c2c1C(=O)c1ccccc1C2=O | inactive
58 | Cc1nc2cnc(N3CCNCC3)nc2n(CCc2ccccc2)c1=O | 60 nM (active)
59 | O=C(c1cnccn1)N1CCC[C@@]2(CCN(Cc3ccncc3)C2)C1 | inactive
60 | CCOC(=O)NCc1ccc2c(c1)OCO2 | inactive
61 | Cn1c(-c2ccco2)nc2cc3ccccc3cc21 | 1100 nM (active)
62 | Cn1c(=O)[nH]c(=O)c2c1nc(N(CCO)Cc1ccccc1)n2Cc1ccccc1Cl | inactive
63 | COc1ccccc1OCCC(=O)OCC(=O)NC(=O)NC(C)(C)C | inactive
64 | CSCCC(NC(=O)c1ccc(=O)n(C)n1)c1nc2ccccc2[nH]1 (stereo not given) | inactive
65 | CCNc1ncc2nc(CCc3ccccc3)c(=O)n(-c3ccc(OC)cc3)c2n1 | 15 nM (active)
66 | COCCNC(=O)CN(C(=O)CCC(=O)Nc1cc(C)on1)c1ccc(C)cc1C | inactive

Row | Structure (SMILES) | max dye-equivalent concentration
67 | Cc1cc(N2CCCC2=O)cc(C)c1S(N)(=O)=O | inactive
68 | O=c1cnc2cnc(Nc3ccccc3)nc2n1Cc1ccc(F)cc1 | inactive
69 | OCCCNCc1ccccn1 | inactive
70 | CN(Cc1ccccc1)Cc1ccccc1F | inactive
71 | Cc1noc(C)c1-c1cc(NCc2cccnc2)ncn1 | inactive
72 | C=CCC(NCCCO)c1cccc(OC)c1OC (stereo not given) | inactive
73 | O=C(CC(NS(=O)(=O)c1ccc(Cl)cc1)c1ccco1)NC1CCCC1 (stereo not given) | inactive
74 | COCCNC(=O)C(c1ccc(C)o1)N(Cc1cccs1)C(=O)c1snc(C(N)=O)c1N (stereo not given) | 88 nM (active)
75 | COc1ccc(-c2ccnc(SCC(=O)N3CCOCC3)n2)cc1 | 100 nM (active)
76 | O=C(c1ccco1)N1CCC[C@@]2(CCN(Cc3nccs3)C2)C1 | inactive
77 | FC(F)(F)c1cc(-c2cccs2)nc(NCc2ccco2)n1 | 16 nM (active)
78 | COc1ccc2[nH]cc(CCNc3cc(-c4ccccc4CN(C)C)ncn3)c2c1 | inactive
79 | Cc1cnc(CNc2nc(-c3cccnc3)nc3ccccc23)cn1 | inactive
80 | COc1ccccc1NC(=O)C1=C(C)Nc2ncnn2C1c1ccc(C)o1 (stereo not given) | inactive
81 | O=C(CC1OC(=O)c2ccccc21)NC1CCCCC1 (stereo not given) | inactive
82 | O=C(c1ccc2c(c1)OCCO2)C1CCN(S(=O)(=O)c2cccc(F)c2)CC1 | 12 nM (active)
83 | CCOC(=O)c1c(C)n(C)c2ccc(OC)c(NC(=O)CN3CCC4(CC3)OCCO4)c12 | inactive
84 | CCCc1cc(=O)[nH]c(SCc2ccc(C#N)cc2)n1 | inactive
85 | Cc1ccsc1CNn1cnnc1SCc1ccccc1F | inactive
86 | CN1CCN(Cc2nc3c(c(=O)n(C)c(=O)n3C)n2Cc2cccc3ccccc23)CC1 | inactive
87 | COC(=O)c1ccc(CSc2nncn2C)cc1 | inactive
88 | Cc1ccc(NC2=NC(c3ccccc3)n3c(nc(C)cc3=O)N2)cc1 (stereo not given) | inactive

Row | Structure (SMILES) | max dye-equivalent concentration
89 | N#CNC1=NCN(CCc2ccccc2)CN1 | inactive
90 | COc1ccc(NS(=O)(=O)c2ccc(NC(=O)C(C)(C(F)(F)F)C(F)(F)F)cc2)nn1 | 23 nM (active)
91 | O=C(CCC(=O)N1CCN(S(=O)(=O)c2ccccc2)CC1)NC1CCCc2ccccc21 (stereo not given) | inactive
92 | CC(=O)NS(=O)(=O)c1ccccc1 | inactive
93 | Cc1ccc(-n2nc(-c3ccco3)cc2C(=O)NCc2cccnc2)cc1 | inactive
94 | COC(=O)C1=C(C)NC2=C(C(=O)c3ccccc32)C1c1ccc(-c2ccc(C(=O)O)cc2)o1 (stereo not given) | inactive
95 | CSCCC(Nc1nc2ccccc2s1)C(=O)O (stereo not given) | inactive
96 | OC(COc1cccc2ccccc12)CN1CCN(c2ccccn2)CC1 (stereo not given) | inactive
97 | COc1ccc(Br)c2c1C[C@H](C(=O)O)CC2 | inactive
98 | CCC(=O)NC(=Nc1nc2ccccc2s1)NC(=O)CC | 190 nM (active)
99 | CC1(C)CCCC2=C1CC1C(=O)N(c3ccccc3)C(=O)C1C2 (stereo not given) | inactive
100 | CCOC(=O)C1C(=O)NC(N2CCN(c3ccccc3)CC2)=NC1c1ccco1 (stereo not given) | inactive
101 | O=S(=O)(NCc1ccccn1)c1ccc(Br)s1 | inactive
102 | CC(C)OC(=O)C(C#N)c1nc2ccccc2nc1N1CCN(Cc2ccccc2)CC1 (stereo not given) | inactive
103 | Cc1ccc(OCc2nc(C#N)c(N3CCCC3)o2)cc1 | inactive
104 | COC(=O)c1sc(NC(=O)c2ccc(OC)cc2OC)nc1C | inactive
105 | O=C(c1cnccn1)N1CCC2(CCN(Cc3cc(C(F)(F)F)cc(C(F)(F)F)c3)CC2)CC1 | inactive
106 | Cc1ccc(S(=O)(=O)N2CCCC2CO)cc1 (stereo not given) | inactive
107 | CCCC(=O)Nc1ccc(Cl)c(NC(=O)c2ccc(Br)o2)c1 | inactive
108 | COc1ccc(S(=O)(=O)N2CCCC2)c(C)c1C | inactive
109 | COc1ccc(CCNS(=O)(=O)c2ccc(F)cc2)cc1OC | inactive
110 | CC(=O)c1nc(N2C(=O)C3CC=C(C)CC3C2=O)sc1C (stereo not given) | inactive
